# Results published in publication PMC5540273 (PLoS ONE, 2017).
# Columns and labels:
# Settings in all cases: concentration: 1 μM, replicates: in singlicate; n = 1
# SNARK = system: T1, SNARK
# T1 construct: gene NUAK2
# SNRK = system: SNRK
# SRC = system: SRC
# SRMS = system: SRMS
# SRPK1 = system: SRPK1
# SRPK2 = system: SRPK2
# SRPK3 = system: SRPK3
# STK16 = system: STK16
# STK33 = system: STK33
# STK35 = system: STK35
# STK36 = system: STK36
# STK39 = system: STK39
# SYK = system: SYK
# SgK110 = system: SgK110
# TAK1 = system: T2, TAK1
# T2 construct: gene MAP3K7
# TAOK1 = system: TAOK1
# TAOK2 = system: TAOK2
# TAOK3 = system: TAOK3
# TBK1 = system: TBK1
# TEC = system: TEC
# 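Further: KINOMEscan kinase panel screen.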
SMILES,%Inh (SNARK) [%],%Inh (SNRK) [%],%Inh (SRC) [%],%Inh (SRMS) [%],%Inh (SRPK1) [%],%Inh (SRPK2) [%],%Inh (SRPK3) [%],%Inh (STK16) [%],%Inh (STK33) [%],%Inh (STK35) [%],%Inh (STK36) [%],%Inh (STK39) [%],%Inh (SYK) [%],%Inh (SgK110) [%],%Inh (TAK1) [%],%Inh (TAOK1) [%],%Inh (TAOK2) [%],%Inh (TAOK3) [%],%Inh (TBK1) [%],%Inh (TEC) [%]
Cc1cccc(Nc2nc(NCCN)ncc2C(N)=O)c1 [GSK1292139],73,0,40,0,56,18,0,30,73,34,0,14,97,91.1,83,15,66,9,28,40
CCn1cnc2c(NCc3ccccc3)ncnc21 [SKF-96418],0,0,0,26,0,47,18,0,0,0,0,16,0,0,0,0,27,0,17,0
CCNc1nccc(-c2c(-c3ccc(F)cc3)ncn2C2CCN(C)CC2)n1,0,0,9,0,16,0,0,31,2,0,25,0,0,0,0,0,0,0,1,14
COc1ccc(C2=C(Nc3cccc(O)c3)C(=O)NC2=O)cc1 [SB-390766],0,0,0,0,49,0,0,34,100,0,100,34,0,100,0,0,1,0,0,14
Fc1cc(Cl)ccc1Nc1ccnc2cc(-c3ccc(CN4CCSCC4)o3)ccc12 [GW560106],0,0,99,21,42,23,0,0,20,20,0,4,51,0,0,0,0,0,6,0
Nc1ncc(-c2ccc3nccc(-c4ccncc4)c3c2)cc1S(=O)(=O)N1CCCCC1 [GSK1693850],22,0,0,0,20,0,0,21,55,0,0,0,29,0,14,3,0,5,6,0
CN(c1ccc(NC(=O)Nc2cccc(Cl)c2)cc1)c1ccnc(N)n1.Cl [GW830707],0,0,15,3,3,0,8,6,2,0,0,0,2,0,19,0,8,0,0,0
N#Cc1cnc2cc(-c3cnc(CNCCN4CCOCC4)s3)ccc2c1Nc1ccc(Oc2ccccc2)cc1 [GW664114],0,0,94.1,95.9,30,0,0,12,2,97.7,7,0,82,0,12,0,0,0,34,88
O=C(O)C(F)(F)F.O=c1[nH]ccc2nc(N[C@@H]3CCNC3)nc(Nc3ccc4c(c3)S(=O)(=O)CC4)c12 [GSK2181306],99,25,48,0,92.1,0,88,96.9,100,90.6,20,84,87,10,99.3,90.3,60,94.9,68,0
COc1cc(Nc2ccnc3cc(-c4ccncc4)ccc23)cc(OC)c1OC.Cl [GW494610],0,0,96.1,0,0,0,18,0,0,6,9,11,0,0,0,0,0,0,0,5
COC(=O)Nc1nc2ccc(Oc3ccc(CC(=O)Nc4cc(C(F)(F)F)ccc4F)cc3)cc2[nH]1 [GW680903],0,0,0,0,31,0,0,0,0,0,7,0,0,0,0,0,0,0,4,0
Cc1ccc(NC(=O)c2ccnc(N3CCCCC3)c2)cc1-c1ccc(C(=O)NCC2CC2)cc1 [GW775610],0,0,0,0,0,0,14,0,0,0,0,15,0,0,0,0,0,0,0,0
CC(C)(C)c1ccc(C(=O)Nc2cn3cc(-n4ccnc4)ccc3n2)cc1,79,16,0,0,0,0,0,19,0,0,10,0,0,15,9,0,0,0,24,0
CNc1nccc(-c2ccc3c(N)n[nH]c3c2)n1 [GSK2206003],35,0,19,11,68,5,31,34,0,0,0,0,23,0,37,64,0,0,22,5
Cl.O=C(Nc1ccc(Oc2ccc3[nH]c(NC(=O)c4ccco4)nc3c2)cc1)Nc1cc(C(F)(F)F)ccc1F [GW683134],0,0,23,0,51,0,100,0,76,6,0,12,31,0,89,0,0,0,0,13
CN(c1ccc2c(c1)nc(NCc1ccccc1)n2C)c1ccnc(Nc2ccc(CS(C)(=O)=O)cc2)n1.Cl [GW811603],0,0,32,5,0,30,34,54,0,0,0,7,69,0,46,0,0,0,4,0
Cl.N#CCc1ccc(Nc2nccc(Nc3ccc(Oc4ccccc4)cc3)n2)cc1 [GW639905],96.6,2,37,82,18,0,0,79,0,65,0,10,5,6,0,0,7,0,6,75
CN(c1ccc(NC(=O)N2CCN(CCCN3CCOCC3)CC2)cc1)c1ccnc(Nc2ccc(CS(C)(=O)=O)cc2)n1.Cl [GW830899],0,0,10,0,56,9,46,74,0,88,5,0,15,0,0,0,0,0,53,0
COc1ccc(C)c(Nc2ccnc(Nc3ccc(-c4cnc[nH]4)cc3)n2)c1.Cl [GW784041],0,0,86,0,32,0,30,15,0,12,36,0,16,0,0,0,3,0,49,7
O=C(O)C(F)(F)F.O=c1[nH]ccc2nc(N[C@@H]3CCNC3)nc(Nc3cc(Cl)cc(Cl)c3)c12 [GSK2188764],98.8,6,0,3,84,14,77,95,98.1,46,17,75,84,3,99.1,34,3,18,54,0
